# Columns and labels:
# Format in all cases: functional
# [1] = target: Solute carrier family 2, facilitated glucose transporter member 1 (Homo sapiens) (UniProt P11166); test: ST_JUDE_LEISH: Cytotoxicity at 2uM final concentration against transgenic Leishmania Mexicana promastigotes LmGLUT1 that are glucose transport deficient and complemented with the human glucose transporter GLUT1. Activity is measured by DNA content using SYBR green in vitro
# [2] = target: Hexose transporter 1 (Plasmodium falciparum) (UniProt O97467); test: ST_JUDE_LEISH: Cytotoxicity at 2uM final concentration against transgenic Leishmania Mexicana promastigotes LmPfHT that are glucose transport deficient and complemented with the Plasmodium falciparum hexose transporter. Activity is measured by DNA content using SYBR green in vitro
# [3] = target: Glucose transporter (Leishmania mexicana) (UniProt O61059); test: ST_JUDE_LEISH: Cytotoxicity at 2uM final concentration against transgenic Leishmania Mexicana promastigotes LmGT2 that are glucose transport deficient and complemented with the L. Mexicana glucose transporter 2. Activity is measured by DNA content using SYBR green in vitro
# Chain of Solute carrier family 2, facilitated glucose transporter member 1 (Homo sapiens) (P11166 whole entry): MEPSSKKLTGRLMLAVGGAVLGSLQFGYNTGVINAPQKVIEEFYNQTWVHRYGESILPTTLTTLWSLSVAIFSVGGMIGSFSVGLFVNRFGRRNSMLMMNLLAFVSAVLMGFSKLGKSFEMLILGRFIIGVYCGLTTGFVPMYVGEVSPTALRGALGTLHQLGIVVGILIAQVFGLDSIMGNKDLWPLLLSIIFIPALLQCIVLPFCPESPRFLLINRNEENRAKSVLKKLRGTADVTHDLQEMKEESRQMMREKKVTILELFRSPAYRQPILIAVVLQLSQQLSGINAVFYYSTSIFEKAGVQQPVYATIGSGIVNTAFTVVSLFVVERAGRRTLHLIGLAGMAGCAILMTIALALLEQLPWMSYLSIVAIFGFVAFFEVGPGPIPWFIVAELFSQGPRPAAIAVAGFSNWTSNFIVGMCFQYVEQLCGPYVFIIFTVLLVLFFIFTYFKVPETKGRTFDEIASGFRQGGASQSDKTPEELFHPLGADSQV
SMILES,inhibition [1],inhibition [2],inhibition [3]
Cc1nnc2c(NC(=O)NC3CCCC3)cc3ccc(-c4cccc(CN(C)C)c4)cc3n12,2.19%,2.6%,0.64%
Cn1nccc1C(=O)NCCNCc1ccc(-c2ccc(-c3nc4cc(C(F)(F)F)ccc4[nH]3)s2)cc1,0.47%,-0.52%,0.87%
O=C(Nc1ccc(OC2CCN(Cc3ccc(F)cc3)CC2)c(Cl)c1)c1ccc(F)cc1,2.58%,3.52%,7.21%
COc1ccc(-c2cnc3[nH]cc(-c4ccc(CCC(=O)O)cc4)c3c2)cn1,5.06%,4.52%,6.38%
Oc1ccc(Cl)c2c1C(c1ccccc1)=NCC2,-1.17%,-0.25%,1.69%
CCCNCc1ccc(-c2ccc(CN(Cc3cnc(C)cn3)C(=O)/C=C/c3ccccc3C)cc2)nc1,2.17%,0.74%,0.97%
COc1cc2nc(NCc3nc4ccccc4[nH]3)nc(N)c2cc1OC,11%,11.9%,10.3%
CCC[C@@H]([C@@H](CC1CCCCC1)C(=O)N[C@H](C(=O)Nc1nccs1)C(C)(C)SCCNC(=O)OCC)N(O)C=O,3.35%,4.46%,4.28%
CC(CNC(=O)c1cc2c(Cl)cc(Cl)cc2[nH]1)CNc1cc(=O)c2ccccc2[nH]1 (stereo unspecified),-0.17%,1.37%,2.08%
Oc1cccc(-c2nc(-c3ccccc3)c(-c3ccc(Oc4ccc(-c5[nH]c(-c6cccc(O)c6)nc5-c5ccccc5)cc4)cc3)[nH]2)c1,1.24%,2.89%,1.33%
COc1ccc(N2CCN(CCCCNC(=O)c3ccc(NC(=O)c4cc(Cl)cc(Cl)c4)cc3)CC2)c(OC)c1,2.07%,3.87%,3.2%
O=C(Nc1cc(C(F)(F)F)cc(C(F)(F)F)c1)Nc1cc(C(F)(F)F)cc(C(F)(F)F)c1,1.91%,4.29%,3.86%
CCOC(=O)c1cc(C(=O)NCCCCN2CCC(c3ccc4c(c3OC)CCCC4)CC2)ccc1-c1ccc(C(F)(F)F)cc1,-2.37%,4.37%,1.36%
COc1cccc(Nc2nccc(NCC(O)c3ccc(C(F)(F)F)cc3)n2)c1 (stereo unspecified),7.45%,8.55%,2.75%
CCC(C)NCc1c(O)ccc2c(CNC(C)CC)c(O)ccc12 (stereo unspecified),2.24%,3.63%,2.13%
O=C(/C=C/c1ccc(Cl)c(Cl)c1)NCCCCCN1CCC(NS(=O)(=O)c2cc(Cl)cc(Cl)c2)CC1,3.59%,3.03%,3.19%
O=C(C=Cc1ccc(Cl)c(Cl)c1)NCCCCCN1CCCC(CCCNS(=O)(=O)c2cccc(C(F)(F)F)c2)C1 (stereo unspecified),0.93%,-0.07%,2.4%
CCCCCN1CCCCC(NS(=O)(=O)c2ccc(C(=O)Nc3cccc(C(F)(F)F)c3)cc2)C1 (stereo unspecified),6.68%,5.05%,3.25%
COc1cc(OC)c(OC)cc1CN1CCC2(CC1)CN(Cc1ccc(Cl)c(Cl)c1)C(=O)O2,10.3%,9.41%,8.16%
Clc1ccc2c(NCc3ccc4c(c3)OCO4)ccnc2c1,6%,8.03%,4.15%
C[C@@H](C(=O)N1CCOCC1)N1CC[C@H](NS(=O)(=O)c2ccc3ccnc(N)c3c2)C1=O,-1.02%,-1.24%,-4.28%
Nc1nccc2ccc(-c3ccc(Oc4ccccc4)cc3)cc12,14.9%,15.8%,12.2%
CC(C)N(CCOc1ccc2c(c1)N(C(=O)Nc1ccc(Cl)c(Cl)c1)CC2)C(C)C,-0.91%,0.27%,-4.18%
Cc1cc(=NN=Cc2ccc(F)cc2)c2cccc(C)c2[nH]1,3.22%,2.28%,3.02%
COc1ccc(NC(=O)N2CCc3ccc(OCCN(C(C)C)C(C)C)cc32)cc1C(F)(F)F,7.93%,7.33%,5.73%
COc1ccc2nccc([C@@H](O)CN3CCC(NC(=O)c4cc5c(F)cc(F)cc5[nH]4)CC3)c2n1,87%,84.1%,85.4%

SMILES,inhibition [1],inhibition [2],inhibition [3]
O=C(Nc1cccc(CN2CCCN(Cc3ccc(O)cc3)CC2)c1)c1ccc(-c2ccccc2)cc1,1.14%,0.52%,-2.97%
COc1ccc(CNCc2ccc(-c3ccc(-c4nc5cc(C(F)(F)F)ccc5[nH]4)s3)cc2)cc1,3.27%,1.92%,2.4%
CC(=O)Nc1cccc(C(=O)Nc2cccc(-c3ccc(-c4nc5cccc(C)c5[nH]4)s3)c2)c1,3.54%,1.14%,0.43%
Cc1ccc(C(=O)Nc2ccc(C)c(OC3CCN(Cc4ccco4)C3)c2)cc1 (stereo unspecified),0.19%,1.86%,7.13%
CCn1c(-c2nonc2N)nc2c(-c3cccc(NC(=O)Nc4ccc(C(F)(F)F)cc4)c3)ncc(OCCCN)c21,2.98%,2.48%,3.54%
Cn1cncc1C(=O)Nc1cccc(-c2cccc(-c3nc4ccccc4[nH]3)c2)c1,4.71%,4.74%,5.38%
CC(=O)c1ccc2nc[nH]c(=O)c2c1,99.2%,96.3%,91.6%
COc1ccc(CN(C)CCOc2ccc(NC(=O)c3cccc4c(=O)c5cc(SC)ccc5[nH]c34)cc2)cc1OC,10.2%,8.45%,3.5%
Cc1nc2ccccc2n1C1CC2CCC(C1)N2CCC1(c2ccccc2)CCN(C(=O)Nc2ccc(C(F)(F)F)cc2)CC1 (stereo unspecified),4.65%,4.07%,1.78%
O=S(=O)(NCCN1CCCC1)c1cccc(-c2cccc(CNCc3ccc(F)cc3)c2)c1,0.2%,2.85%,-2.32%
CN1CCN(c2cc3c(cc2Br)CCN3C(=O)Nc2ccc(-c3cnc4ccccc4c3)cc2)CC1,107%,100%,109%
Cc1cc(OCC2CCCO2)c2cc(NC(=O)C(=O)Nc3ccc4nc(C)cc(OCC5CCCO5)c4c3)ccc2n1 (stereo unspecified),3.87%,3.62%,3.37%
CNC(=O)c1cc(S(=O)(=O)N2CCN(c3ccccn3)CC2)cs1,0.24%,0.78%,-2.48%
CCCCN(CCCC)CCCCCCNc1c2ccccc2nc2ccccc12,28%,22.7%,18.2%
CC(=O)Nc1ccc(C(=O)Nc2ccc(-c3cccc(-c4nc5cccc(C)c5[nH]4)c3)cc2)cn1,-3.82%,-0.04%,-3.28%
CNC(=O)NC1=NC(C)(C)N(OCc2ccc(Cl)c(Cl)c2)C(NC(=O)NC)=N1,1.27%,0.11%,0.39%
COc1ccccc1NC(=O)CSc1nc2cccnc2n1-c1ccccc1OC,0.89%,2.24%,0.14%
NC1=NC(CCc2ccccc2)N(c2ccc(Cl)cc2)C(N)=N1 (stereo unspecified),7.41%,1.15%,1.06%
CCCN1CCC(NCc2cn(C)nc2-c2ccc(Oc3ccccc3)cc2)CC1,10.8%,11%,11.5%
O=C(NCc1ccc(Cl)c(Cl)c1)c1ccc(C2CCN(Cc3ccc4[nH]cnc4c3)CC2)cc1,2.71%,1.42%,0.28%
O=C(NCCN1CCCCC1)c1ccc(Nc2nccc(Nc3ccc(Oc4ccccc4)cc3)n2)cc1,7.53%,8.31%,16.6%
C#CCOc1ccc2ccccc2c1CNCCCCCCNCc1c(OCC#C)ccc2ccccc12,8.53%,2.21%,0.87%
FC(F)(F)c1ccc2[nH]ccc(=NN=Cc3cccc(Cl)c3)c2c1,1.05%,-0.16%,-3.89%
O=C(NC1CCN(CCN2CCc3ccccc3CC2)CC1)c1ccc(-c2ccc(C(F)(F)F)cc2)cc1,5.74%,9.69%,4.56%
CC(C)Sc1nc2c(c(=O)n1Cc1ccco1)C1(CCCC1)Cc1ccccc1-2,6.99%,4.28%,6.08%
CN(C)CCNCc1ccc(-c2ccc(-c3nc4cc(F)ccc4[nH]3)cc2)cc1,9.57%,7.88%,5.4%

# — ChEMBL document CHEMBL3433997, “St. Jude Leishmania screening dataset” (2016)
